Laboratory results: PubChem BioAssay
For some of these results: Potency and affinity values are given separately. Calls of active or inactive are those of the source. Unless noted, no rule for the calls is given here.

How the values were obtained:
[1] = antimalarial activity against Dd2 strain (AID 2302;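 active = growth inhibition above 50% at the single 2 µM test dose, taken to imply half-maximal potency below 2 µM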;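 also: 0% = DMSO untreated growth and 100% = chloroquine plus artemisinin killed control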); conditions: P. falciparum Dd2 in RBCs, LDH growth readout, 72 h; at 2 µM; active compounds read high
[2] = human hepatoma cell viability loss – ATP luminescence, cytotoxicity control for P. falciparum antimalarial project, primary screen (AID 2303;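 active = inhibition above 50%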;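 also: 0% = DMSO wells and 100% = digitonin-killed cells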); conditions: HepG2 viability, 24-48 h, at 10 µM, active compounds read high
[3] = molecular target: L-lactate dehydrogenase (Plasmodium falciparum (isolate CDC / Honduras)) (UniProt Q27743); assay: PfLDH activity inhibition – cell lysate, 3D7 strain, counter-screen for P. falciparum growth inhibition project (AID 2304);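 also: 0% = vehicle and 100% = reference inhibitor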; conditions: P. falciparum 3D7 crude extract, LDH APAD/NBT absorbance; at 2 µM; active compounds read high
[4] = inhibition of 3D7 malaria parasite growth – strain 3D7 (AID 2306);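 also: 0% = DMSO wells and 100% = chloroquine plus artemisinin control wells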; conditions: P. falciparum 3D7 erythrocytic growth, LDH absorbance, 72 h; at 2 µM; active compounds read high
[5] = molecular target: Calcium-dependent protein kinase 1 (Plasmodium falciparum (isolate 3D7)) (UniProt P62344); assay: PfCDPK1 kinase inhibitors, biochemical, TCAMS library (AID 1159585; cut-off not given, nearly all actives have IC50 up to about 0.98 µM;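 also: inhibitors leave more ATP so luminescence rises with inhibition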); conditions: recombinant PfCDPK1, Kinase-Glo ATP depletion luminescence
[6] = molecular target: Plasmodium falciparum protein kinase 6 (PK6, PF3D7_1337100) (UniProt Q8IDW1); assay: PfPK6 kinase inhibitors, biochemical, TCAMS library (AID 1159586); conditions: recombinant PfPK6, Kinase-Glo ATP depletion luminescence
[7] = molecular target: Protein kinase 7 (PK7), Plasmodium falciparum 3D7 (PF3D7_0213400) (UniProt Q7YTF7); assay: inhibition of Plasmodium PK7 catalytic activity – biochemical, TCAMS antimalarial set, Kinase-Glo luminescence (AID 1159587); conditions: recombinant PfPK7, Kinase-Glo ATP depletion luminescence
[8] = molecular target: Calcium-dependent protein kinase 4 (Plasmodium falciparum (isolate 3D7)) (UniProt Q8IBS5); assay: PfCDPK4 kinase inhibitors, biochemical, TCAMS library (AID 1159588; cut-off not given, nearly all actives have IC50 up to about 0.91 µM); conditions: recombinant PfCDPK4, Kinase-Glo ATP depletion luminescence
Chain of Calcium-dependent protein kinase 4 (Plasmodium falciparum (isolate 3D7)) (Q8IBS5 whole entry, looked up): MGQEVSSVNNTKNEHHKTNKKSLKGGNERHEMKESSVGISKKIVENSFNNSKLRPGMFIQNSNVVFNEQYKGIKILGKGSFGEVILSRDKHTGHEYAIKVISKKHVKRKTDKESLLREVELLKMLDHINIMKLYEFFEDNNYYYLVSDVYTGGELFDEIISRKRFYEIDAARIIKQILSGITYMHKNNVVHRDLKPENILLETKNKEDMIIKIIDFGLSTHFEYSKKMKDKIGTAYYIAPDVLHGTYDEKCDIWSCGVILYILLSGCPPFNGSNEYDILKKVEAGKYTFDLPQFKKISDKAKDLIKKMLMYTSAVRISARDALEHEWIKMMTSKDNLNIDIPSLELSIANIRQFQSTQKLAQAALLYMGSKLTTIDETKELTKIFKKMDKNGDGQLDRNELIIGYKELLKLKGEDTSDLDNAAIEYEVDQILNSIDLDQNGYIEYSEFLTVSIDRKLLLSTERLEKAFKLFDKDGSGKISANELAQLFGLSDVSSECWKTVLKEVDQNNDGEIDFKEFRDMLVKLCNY

Chain of L-lactate dehydrogenase (Plasmodium falciparum (isolate CDC / Honduras)) (Q27743 whole entry, looked up): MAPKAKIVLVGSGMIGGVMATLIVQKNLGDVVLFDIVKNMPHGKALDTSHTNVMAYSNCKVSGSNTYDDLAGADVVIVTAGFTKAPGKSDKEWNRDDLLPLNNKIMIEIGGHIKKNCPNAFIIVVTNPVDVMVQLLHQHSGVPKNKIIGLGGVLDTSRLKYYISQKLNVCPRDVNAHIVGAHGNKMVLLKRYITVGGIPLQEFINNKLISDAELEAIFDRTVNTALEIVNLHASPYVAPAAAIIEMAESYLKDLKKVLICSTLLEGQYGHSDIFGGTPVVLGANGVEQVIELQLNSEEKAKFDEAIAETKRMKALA
Chain of Calcium-dependent protein kinase 1 (Plasmodium falciparum (isolate 3D7)) (P62344 whole entry, looked up): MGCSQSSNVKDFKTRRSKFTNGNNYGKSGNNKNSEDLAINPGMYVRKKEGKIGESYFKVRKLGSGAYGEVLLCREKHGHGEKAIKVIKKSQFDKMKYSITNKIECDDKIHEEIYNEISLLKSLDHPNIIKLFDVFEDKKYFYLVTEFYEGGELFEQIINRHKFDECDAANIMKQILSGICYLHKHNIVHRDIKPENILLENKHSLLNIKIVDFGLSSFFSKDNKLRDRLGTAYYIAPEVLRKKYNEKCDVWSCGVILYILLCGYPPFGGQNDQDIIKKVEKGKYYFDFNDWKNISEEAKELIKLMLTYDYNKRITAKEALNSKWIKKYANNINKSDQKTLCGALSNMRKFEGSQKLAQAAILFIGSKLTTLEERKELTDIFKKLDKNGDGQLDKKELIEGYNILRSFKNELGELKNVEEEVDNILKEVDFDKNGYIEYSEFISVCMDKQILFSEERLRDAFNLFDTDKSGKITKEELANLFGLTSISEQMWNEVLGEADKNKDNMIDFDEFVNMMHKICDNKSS
Chain of Plasmodium falciparum protein kinase 6 (PK6, PF3D7_1337100) (Q8IDW1 1-305): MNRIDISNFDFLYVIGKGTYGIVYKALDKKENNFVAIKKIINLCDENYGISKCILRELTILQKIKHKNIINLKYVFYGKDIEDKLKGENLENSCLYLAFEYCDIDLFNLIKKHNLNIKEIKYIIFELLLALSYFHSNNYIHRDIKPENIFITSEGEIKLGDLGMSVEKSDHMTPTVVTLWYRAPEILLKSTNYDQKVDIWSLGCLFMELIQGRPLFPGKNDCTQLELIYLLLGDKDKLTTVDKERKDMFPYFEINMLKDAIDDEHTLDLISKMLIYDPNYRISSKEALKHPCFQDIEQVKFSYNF
Chain of Protein kinase 7 (PK7), Plasmodium falciparum 3D7 (PF3D7_0213400) (Q7YTF7 1-343): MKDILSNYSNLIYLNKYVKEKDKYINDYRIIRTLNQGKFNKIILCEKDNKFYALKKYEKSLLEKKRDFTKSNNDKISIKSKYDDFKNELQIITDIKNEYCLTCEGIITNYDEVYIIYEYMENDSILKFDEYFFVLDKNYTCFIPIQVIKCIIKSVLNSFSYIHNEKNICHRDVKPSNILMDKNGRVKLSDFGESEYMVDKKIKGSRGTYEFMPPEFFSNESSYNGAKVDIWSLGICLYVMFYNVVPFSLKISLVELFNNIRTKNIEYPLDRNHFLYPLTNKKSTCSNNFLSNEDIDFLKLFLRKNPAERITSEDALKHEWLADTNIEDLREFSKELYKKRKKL

O=C(Oc1ccc(C2CNCCc3c2cc(OC(=O)c2ccc(O)cc2)c(OC(=O)c2ccc(O)cc2)c3Cl)cc1)c1ccc(O)cc1 (stereo not given)
active: growth inhibition [1] 60% | growth inhibition [4] 90%
inactive: inhibition [2] -2% | inhibition [3] 0% | outcome [5] | outcome [6] | outcome [7] | outcome [8]

Cc1cccc(-c2ccc(NC(=O)Nc3ccc4nccc(N5CCN(C)CC5)c4c3)cc2C)n1
active: growth inhibition [1] 95% | growth inhibition [4] 101%
inactive: inhibition [2] 4% | inhibition [3] -3% | outcome [5] | outcome [6] | outcome [7] | outcome [8]

CN(CCCCNC(=O)/C=C/c1ccccc1)C1CC2(CCN(C(=O)OC(C)(C)C)CC2)c2ccccc21 (stereo not given)
inactive: inhibition [2] 11% | inhibition [3] 1% | outcome [5] | outcome [6] | outcome [7] | outcome [8]
active: growth inhibition [1] 51% | growth inhibition [4] 87%

Nc1nc(N)c2c(Oc3cccnc3)cccc2n1
active: inhibition [2] 65% | growth inhibition [4] 93%
inactive: growth inhibition [1] -1% | inhibition [3] 6% | outcome [5] | outcome [6] | outcome [7] | outcome [8]

COc1ccc(N2C(=O)c3c(c4ccccc4n3C)C2c2ccccc2O)cc1 (stereo not given)
inactive: inhibition [2] 32% | inhibition [3] 3% | outcome [5] | outcome [6] | outcome [7] | outcome [8]
active: growth inhibition [1] 91% | growth inhibition [4] 96%

CC1=C(C(=O)OC(C)C)C(c2ccccc2Cl)C2=C(CC(c3ccccc3)CC2=O)N1 (stereo not given)
active: growth inhibition [1] 84% | growth inhibition [4] 93%
inactive: inhibition [2] 15% | inhibition [3] 1% | outcome [5] | outcome [6] | outcome [7] | outcome [8]

CN1C(C)(C)CC(NC(=O)c2ccc(-c3cc4cc(Cl)c(Cl)cc4[nH]3)o2)CC1(C)C
active: growth inhibition [4] 101%
inactive: growth inhibition [1] 43% | inhibition [2] 21% | inhibition [3] -4% | outcome [5] | outcome [6] | outcome [7] | outcome [8]

Cc1cc(C)cc(NC(=S)NCCCCN2CCN(c3cccc(Cl)c3)CC2)c1
active: growth inhibition [4] 88%
inactive: growth inhibition [1] 13% | inhibition [2] 11% | inhibition [3] 3% | outcome [5] | outcome [6] | outcome [7] | outcome [8]

Nc1ccc2c(N)c3ccccc3nc2c1
inactive: inhibition [2] 20% | inhibition [3] -2% | outcome [5] | outcome [6] | outcome [7] | outcome [8]
active: growth inhibition [1] 74% | growth inhibition [4] 93%

O=C(Nc1ccc(Cl)cc1)N(CC1C[C@H]2CC[C@@H](C1)N2Cc1ccc(C(F)(F)F)cc1)c1ccc(N2CCOCC2)c(F)c1 (stereo not given in full)
active: growth inhibition [4] 85%
inactive: growth inhibition [1] 36% | inhibition [2] 31% | inhibition [3] 0% | outcome [5] | outcome [6] | outcome [7] | outcome [8]

Nc1nc(N)c2c(Cl)c(N3CCOCC3)ccc2n1
active: inhibition [2] 65% | growth inhibition [4] 96%
inactive: growth inhibition [1] 3% | inhibition [3] 1% | outcome [5] | outcome [6] | outcome [7] | outcome [8]

Clc1cccc(-c2nc(Nc3ccnc(-c4ccc(CN5CCOCC5)cc4)c3)c3ccccc3n2)c1
active: growth inhibition [1] 65% | growth inhibition [4] 100%
inactive: inhibition [2] 8% | inhibition [3] -4% | outcome [5] | outcome [6] | outcome [7] | outcome [8]

CCCCCCCN(CCCCCCC)CCNc1cc(C)nc2ccccc12
active: growth inhibition [4] 89%
inactive: growth inhibition [1] 31% | inhibition [2] 39% | inhibition [3] -2% | outcome [5] | outcome [6] | outcome [7] | outcome [8]

CN1CCN(CCCN(Cc2ccc(-c3cccc(CNCc4ccc5c(c4)OCO5)c3)cc2)C(=O)NCCc2ccccc2)CC1
inactive: inhibition [2] 36% | inhibition [3] 3% | outcome [5] | outcome [6] | outcome [7] | outcome [8]
active: growth inhibition [1] 85% | growth inhibition [4] 98%

Cc1ccc(C2=NNC3(S2)C(=O)N(C)c2ccccc23)cc1 (stereo not given)
active: growth inhibition [4] 82%
inactive: growth inhibition [1] 12% | inhibition [2] 36% | inhibition [3] 5% | outcome [5] | outcome [6] | outcome [7] | outcome [8]

O=c1cc(NCCCNCc2sc(Br)nc2Br)[nH]c2ccccc12
inactive: growth inhibition [1] 44% | inhibition [2] 1% | inhibition [3] -2% | outcome [5] | outcome [6] | outcome [7] | outcome [8]
active: growth inhibition [4] 92%

COc1ccc(-c2cccc(NC(=O)c3cccs3)c2)cc1CN1CCCN(C)CC1
inactive: growth inhibition [1] 30% | inhibition [2] 17% | inhibition [3] 9% | outcome [5] | outcome [6] | outcome [7] | outcome [8]
active: growth inhibition [4] 100%

COC(=O)c1ccc(NC(=O)Nc2cccc(CCNCc3ccccc3)c2)cc1
active: growth inhibition [4] 96%
inactive: growth inhibition [1] 10% | inhibition [2] 2% | inhibition [3] 6% | outcome [5] | outcome [6] | outcome [7] | outcome [8]

Cc1cc(NN=Cc2cccc([N+](=O)[O-])c2)c2ccccc2n1
active: growth inhibition [1] 98% | growth inhibition [4] 101%
inactive: inhibition [2] -9% | inhibition [3] 3% | outcome [5] | outcome [6] | outcome [7] | outcome [8]

CC(C)Oc1cc2c(cc1NS(=O)(=O)c1ccc(-c3ccc(Cl)cc3)cc1)CCN(C)CC2
active: growth inhibition [1] 65% | inhibition [2] 100% | growth inhibition [4] 99%
inactive: inhibition [3] -3% | outcome [5] | outcome [6] | outcome [7] | outcome [8]
